Compound activity deposited in PubChem by several laboratories.
Shown are actives, neighbours in structure and some others; about 4.5% of the full set was active somewhere.
697 NFkB inh: inhibitors of PMA/ionomycin-induced NF-kB reporter, 697 cells, primary screen, B-cell NF-kB inhibitor project, cell-based, luminescence, uHTS; 697 B-cell NF-kB luciferase reporter, 16 h; inhibition, % at 4 µM; actives 0.33% (n = 330,000); AID 435022, 2010; in the data active = inhibition above about 35%
Gli-Sufu antag: Gli-Sufu pathway antagonists, primary screen, luciferase luminescence, Sufu-KO-LIGHT cells, uHTS; Sufu-KO-LIGHT fibroblasts, Gli luciferase reporter luminescence; inhibition, % at 5 µM; actives 0.74% (n = 340,000);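 active = inhibition above about 55%, limit read from the data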
Mdm2-MdmX inh: inhibitors of human Mdm2-MdmX association, primary screen, cell-based, luminescence, split luciferase, SaOS-2, uHTS | Protein Mdm4 (Homo sapiens) + E3 ubiquitin-protein ligase Mdm2 (Homo sapiens), … | SaOS-2 split-luciferase Mdm2/MdmX complementation | inhibition, % at 8 µM | actives 3% (n = 330,000) | AID 485346, 2010;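 active = inhibition of at least 50% at 8 µM in the primary screen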
Target sequence (O15151 whole entry, looked up): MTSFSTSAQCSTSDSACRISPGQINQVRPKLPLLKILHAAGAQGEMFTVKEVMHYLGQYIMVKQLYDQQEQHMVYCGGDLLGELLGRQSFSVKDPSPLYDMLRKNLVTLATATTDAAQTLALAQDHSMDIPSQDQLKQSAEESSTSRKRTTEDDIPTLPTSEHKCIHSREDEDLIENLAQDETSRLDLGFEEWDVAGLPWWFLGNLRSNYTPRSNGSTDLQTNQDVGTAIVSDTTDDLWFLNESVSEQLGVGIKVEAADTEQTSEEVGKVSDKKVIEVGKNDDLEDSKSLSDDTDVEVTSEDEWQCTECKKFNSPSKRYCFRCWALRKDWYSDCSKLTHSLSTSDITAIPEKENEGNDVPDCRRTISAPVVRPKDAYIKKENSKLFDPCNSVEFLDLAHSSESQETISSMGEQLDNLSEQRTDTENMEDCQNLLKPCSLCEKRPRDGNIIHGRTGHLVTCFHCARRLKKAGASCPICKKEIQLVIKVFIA
Target sequence (Q00987 whole entry, looked up): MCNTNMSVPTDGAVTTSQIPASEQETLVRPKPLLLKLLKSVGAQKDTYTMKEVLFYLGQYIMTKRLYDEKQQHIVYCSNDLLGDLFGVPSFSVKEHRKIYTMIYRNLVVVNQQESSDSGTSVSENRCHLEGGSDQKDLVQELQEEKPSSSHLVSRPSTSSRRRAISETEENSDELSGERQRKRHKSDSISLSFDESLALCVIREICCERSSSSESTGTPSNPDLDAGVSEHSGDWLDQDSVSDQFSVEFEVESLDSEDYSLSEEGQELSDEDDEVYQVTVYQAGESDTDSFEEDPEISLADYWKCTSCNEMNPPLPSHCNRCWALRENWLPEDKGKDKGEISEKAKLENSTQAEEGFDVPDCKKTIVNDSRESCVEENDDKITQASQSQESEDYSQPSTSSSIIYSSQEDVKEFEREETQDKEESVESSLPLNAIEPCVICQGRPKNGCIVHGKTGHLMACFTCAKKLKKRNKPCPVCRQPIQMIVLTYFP
aSyn UTR inh: MLPCN primary screen, SNCA 5' untranslated region | AID 1813, 2009 | inhibition, % (tested at 7.5 µM) | alpha-synuclein 5'UTR reporter, inhibitor activity | actives 0.82% (n = 300,000); in the data active = inhibition above about 60%;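 note: H4 neuroglioblastoma cells stably carrying SNCA 5'UTR luciferase fusion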
Jurkat NFkB inh: inhibitors of induced NF-kB luciferase reporter, primary screen, TCR NF-kB activation inhibitor project, cell-based, luminescence, uHTS. Jurkat, PMA/ionomycin-induced NF-kB luciferase reporter. inhibition, % at 4 µM. actives 0.53% (n = 330,000). AID 435003, 2010; in the data active = inhibition above about 50%
CSC inhib: cancer stem cell viability inhibitors, primary screen, luminescence | cancer stem cell-like cells viability | AID 2717, 2010 | inhibition, % at 7.5 µM | actives 1.1% (n = 300,000); in the data active = inhibition above about 75%; tested in HMLE shEcad cells
Jurkat NFkB conf: PMA/ionomycin-induced NF-kB reporter inhibitors, Jurkat retest, confirmation, T-cell NF-kB inhibitor project, cell-based, luminescence, single concentration | Jurkat NF-kB luciferase, 16 h | AID 435020, 2010 | inhibition, % at 4 µM | actives 27% (n = 2,700) | shares compounds with Jurkat NFkB inh;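 active = inhibition reaching about 45% at 4 µM in either replicate, limit read from the data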
697 NFkB conf: PMA/ionomycin-induced NF-kB reporter inhibitors, 697 retest, confirmation, B-cell NF-kB inhibitor project, cell-based, luminescence, single concentration | shares compounds with 697 NFkB inh | 697 B-cell NF-kB luciferase, 16 h | inhibition, % at 4 µM | actives 35% (n = 2,000) | AID 449746, 2010; in the data active = inhibition mostly above about 28%, no sharp cut-off; inactive = mostly below about 22%
Mdm2 MdmX conf: Mdm2-MdmX complex disruptors, retested hits, confirmation, luminescence, single concentration. shares compounds with Mdm2-MdmX inh. inhibition, % at 8 µM. actives 55% (n = 10,000). Mdm2-MdmX binding, luminescent assay; in the data active = inhibition above about 40%
Full FLuc ctr: full-length luciferase signal inhibition, confirmation, counter-screen for Mdm2/MdmX interaction inhibitor project, cell-based, single concentration, SaOS-2; SaOS-2 full-length luciferase counterscreen, luminescence; shares compounds with Mdm2-MdmX inh; actives 77% (n = 6,200); inhibition, % at 8 µM;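 active = mean inhibition at 8 µM reaching about 37%, which flags the compound as non-specific, limit read from the data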;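 note: p53-null SaOS-2 cells with luciferase driven by a doxycycline-inducible promoter; compound on cells about two nights before reading with doxycycline added after day one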
Gli-Sufu confirm: Gli-SUFU pathway antagonists, confirmation, single concentration, luciferase luminescence, Sufu-KO-LIGHT cells. shares compounds with Gli-Sufu antag. Gli luciferase reporter. inhibition, % at 5 µM. actives 40% (n = 2,500). AID 602428, 2012;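 active = mean inhibition at 5 µM reaching about 45%, limit read from the data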
Gli cytotox: cytotoxicity in Sufu-KO-LIGHT cells, confirmation, cytotoxicity control for Gli-SUFU antagonist project, cell-based, ATP luminescence, single concentration; shares compounds with Gli-Sufu antag; cytotoxicity, % at 5 µM; actives 32% (n = 2,500);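 active = mean cytotoxicity at 5 µM above about 25%, limit read from the data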;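 note: cells exposed to compound overnight for roughly 16 to 18 hours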
Wnt3a cs: Wnt3a reporter signal inhibition, confirmation, counter-screen for Gli-SUFU antagonist project, Wnt-LIGHT cells, luminescence, single concentration; shares compounds with Gli-Sufu antag; inhibition, % at 6.25 µM; AID 651995, 2013; Wnt3a-driven luciferase reporter; actives 20% (n = 2,500);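 active = mean inhibition above about 25%, limit read from the data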
Hits are given with their value; n = inactive; u = inconclusive; x = no result given.

SMILES | 697 NFkB inh | Gli-Sufu antag | Mdm2-MdmX inh | aSyn UTR inh | Jurkat NFkB inh | CSC inhib | Jurkat NFkB conf | Mdm2 MdmX conf | Full FLuc ctr | Gli-Sufu confirm | Gli cytotox | Wnt3a cs | others
Cn1nc(C(C)(C)C)cc1C(=O)NCc1cc(F)cc2c1OCOC2 | n | 58.4 | n | n | 64.6 | n | 60.0 | x | x | 69.7 | 26.4 | 36.9
Oc1c(N=Nc2ccccc2)sc2ccccc12 | n | n | n | n | n | n | n | x | x | x | x | x | 697 NFkB conf=n
CCC1CCCCN1C(=O)c1cc(COc2ccc3ncccc3c2)on1 (stereo not drawn) | n | 72.0 | n | n | 57.8 | n | 60.0 | x | x | 71.9 | 34.9 | n
CCOC(=O)C1CCCN(S(=O)(=O)c2ccc(S(=O)(=O)N(CC)CC)cc2)C1 (stereo not drawn) | 43.2 | 77.5 | n | n | 59.7 | x | 62.2 | x | x | 74.5 | 32.4 | n | 697 NFkB conf=52.0
O=c1c2ccccc2oc2ccc(-c3ccc4[nH]ccc4c3)cc12 | n | n | n | n | n | n | n | x | x | x | x | x
O=C(c1ccccc1)c1cc([N+](=O)[O-])ccc1N1CCOCC1 | n | n | n | 101.3 | 50.9 | x | 49.5 | x | x | 55.6 | 53.0 | n
CC(=O)NC(c1ccc(C(C)C)cc1)c1ccc2cccnc2c1O (stereo not drawn) | n | 90.0 | 81.1 | 66.9 | 51.4 | 109.1 | 73.5 | 83.0 | n | 83.0 | 50.0 | 73.5
NC(N)=N/N=C/c1ccc(OCc2ccccc2Cl)cc1 | n | n | 98 | n | 63 | 105 | n | 67 | n | x | x | x
COc1ccc2c(C)nc(Nc3nc(-c4ccccc4)cc(=O)[nH]3)nc2c1 | n | n | 73 | n | 89 | 107 | 38 | n | x | x | x | x
COc1ccc2[nH]c(C(=O)Nc3cccc(C)n3)cc2c1 | n | n | n | n | n | n | n | x | x | x | x | x | 697 NFkB conf=n
Cc1ccc2nc(NC(=O)c3ccc4c(c3)OCO4)sc2c1 | n | n | n | n | n | x | n | x | x | x | x | x
CC[n+]1c(/C=C/c2ccc(OC)c(OC)c2)ccc2ccccc21 | n | n | n | n | n | n | n | x | x | x | x | x
Cc1cc(C(C)(C)C)cc(C)c1C[n+]1ccc2ccccc2c1 | n | 79.1 | 50.6 | n | 77.1 | n | 50.7 | n | x | 88.2 | n | 45.8
Cc1ccc(NC(=O)CSc2nc3ccccc3c3nc4ccccc4n23)cc1 | n | n | 81 | 110 | 73 | n | n | 58 | 70 | x | x | x
O=C(Nc1ccc2c(c1)CCC2)Nc1ccccc1F | n | x | n | n | n | n | n | x | x | x | x | x | 697 NFkB conf=n
Cc1ccc(OCCN2CCN(c3ncnc4sc(C)c(C)c34)CC2)cc1 | 43.2 | 73.0 | n | n | 67.3 | n | 66.1 | x | x | 73.3 | 31.0 | n | 697 NFkB conf=55.8
Cc1ccc(C(=O)Nc2nc3ccccc3s2)s1 | n | n | n | n | n | n | n | x | x | x | x | x
COc1ccc(NS(=O)(=O)c2cccc(NC(=O)c3ccc(Cl)nc3)c2)cc1 | 64.1 | 69.0 | n | n | 72.1 | n | 66.7 | x | x | 68.0 | 40.8 | n | 697 NFkB conf=54.0
Fc1ccc2[nH]c3c(N4CCc5ccccc5C4)ncnc3c2c1 | n | 77.2 | 56.9 | n | 50.1 | u | 62.6 | n | x | 79.4 | 34.3 | n
Cc1cc([N+](=O)[O-])nn1Cc1ccccc1F | 51 | n | n | n | 97 | x | 62 | x | x | x | x | x | 697 NFkB conf=76
CCn1c(/C=C/Nc2ccccc2)[n+](CC)c2ccc(Cl)cc21 | n | n | n | n | 58.1 | n | n | x | x | n | n | n
O=C(CCS(=O)(=O)c1ccccc1)Nc1ccc(-c2nc3ccccc3s2)cc1 | n | n | n | n | n | n | n | x | x | x | x | x | 697 NFkB conf=n
CCC[C@H]1NC(=O)[C@H](C)N(C)C(=O)C(C)(C)C(=O)C(C)NC(=O)[C@H](Cc2ccc(OC)cc2)N(C)C(=O)[C@H](C(C)C)N(C)C(=O)CNC(=O)[C@H](CC(C)C)N(C)C(=O)CNC(=O)[C@H]([C@@H](C)CC)OC(=O)[C@H]1C (stereo partly drawn) | n | 74.8 | 93.7 | x | 81.8 | x | n | 91.0 | n | 89.1 | 58.3 | 60.9
COc1ccc(CN(C)c2ccc(S(=O)(=O)N3CCN(C)CC3)cc2[N+](=O)[O-])cc1OC | 87.3 | 74.5 | n | x | 68.2 | x | 74.7 | x | x | 74.4 | 35.3 | 45.2 | 697 NFkB conf=97.2
O=C(C/C=N\O)Nc1ccc(Oc2ccccc2)cc1 | n | n | n | n | n | n | x | x | x | x | x | x
Cc1c(C(=O)N/N=C/c2ccc(Cl)cc2)[nH]c2ccc(Cl)cc12 | n | n | 63.4 | n | 52.5 | n | 51.1 | 62.1 | 91.0 | 54.5 | 57.7 | n
O=S(=O)(NCC1CCCO1)c1ccc(-c2ccc(S(=O)(=O)NCC3CCCO3)cc2)cc1 (stereo not drawn) | 47.8 | 73.7 | n | n | 70.3 | n | 69.3 | x | x | 67.3 | 31.0 | 34.7 | 697 NFkB conf=82.7
CCOc1ccc(CN2CCN(c3cc(C)nc4c5c(C)cc(C)nc5nn34)CC2)cc1 | x | x | x | n | x | x | x | x | x | x | x | x
CC(=O)Nc1ccccc1OCC(=O)c1cc(C)n(Cc2cccs2)c1C | 96.1 | 79.4 | n | n | 55.6 | n | 57.6 | x | x | x | x | x | 697 NFkB conf=65.1
